This is an account of results in PubChem BioAssay AID623996 (NMMLSC, 2012).

The test addresses Multidrug resistance protein CDR1 (Candida albicans) (UniProt P43071). The test can be described thus: CaCdr1 efflux pump inhibitor potency, dose response, singleplex, Cherry Pick2 set (AID 623996).

Measured potencies and affinities stand elsewhere. Activity calls are given as the source filed them.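 Rule for the calls: active = fitted concentration giving half the maximal Nile Red retention below 100 µM; inactive = the rest.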

Chain of Multidrug resistance protein CDR1 (Candida albicans) (P43071 whole entry, looked up): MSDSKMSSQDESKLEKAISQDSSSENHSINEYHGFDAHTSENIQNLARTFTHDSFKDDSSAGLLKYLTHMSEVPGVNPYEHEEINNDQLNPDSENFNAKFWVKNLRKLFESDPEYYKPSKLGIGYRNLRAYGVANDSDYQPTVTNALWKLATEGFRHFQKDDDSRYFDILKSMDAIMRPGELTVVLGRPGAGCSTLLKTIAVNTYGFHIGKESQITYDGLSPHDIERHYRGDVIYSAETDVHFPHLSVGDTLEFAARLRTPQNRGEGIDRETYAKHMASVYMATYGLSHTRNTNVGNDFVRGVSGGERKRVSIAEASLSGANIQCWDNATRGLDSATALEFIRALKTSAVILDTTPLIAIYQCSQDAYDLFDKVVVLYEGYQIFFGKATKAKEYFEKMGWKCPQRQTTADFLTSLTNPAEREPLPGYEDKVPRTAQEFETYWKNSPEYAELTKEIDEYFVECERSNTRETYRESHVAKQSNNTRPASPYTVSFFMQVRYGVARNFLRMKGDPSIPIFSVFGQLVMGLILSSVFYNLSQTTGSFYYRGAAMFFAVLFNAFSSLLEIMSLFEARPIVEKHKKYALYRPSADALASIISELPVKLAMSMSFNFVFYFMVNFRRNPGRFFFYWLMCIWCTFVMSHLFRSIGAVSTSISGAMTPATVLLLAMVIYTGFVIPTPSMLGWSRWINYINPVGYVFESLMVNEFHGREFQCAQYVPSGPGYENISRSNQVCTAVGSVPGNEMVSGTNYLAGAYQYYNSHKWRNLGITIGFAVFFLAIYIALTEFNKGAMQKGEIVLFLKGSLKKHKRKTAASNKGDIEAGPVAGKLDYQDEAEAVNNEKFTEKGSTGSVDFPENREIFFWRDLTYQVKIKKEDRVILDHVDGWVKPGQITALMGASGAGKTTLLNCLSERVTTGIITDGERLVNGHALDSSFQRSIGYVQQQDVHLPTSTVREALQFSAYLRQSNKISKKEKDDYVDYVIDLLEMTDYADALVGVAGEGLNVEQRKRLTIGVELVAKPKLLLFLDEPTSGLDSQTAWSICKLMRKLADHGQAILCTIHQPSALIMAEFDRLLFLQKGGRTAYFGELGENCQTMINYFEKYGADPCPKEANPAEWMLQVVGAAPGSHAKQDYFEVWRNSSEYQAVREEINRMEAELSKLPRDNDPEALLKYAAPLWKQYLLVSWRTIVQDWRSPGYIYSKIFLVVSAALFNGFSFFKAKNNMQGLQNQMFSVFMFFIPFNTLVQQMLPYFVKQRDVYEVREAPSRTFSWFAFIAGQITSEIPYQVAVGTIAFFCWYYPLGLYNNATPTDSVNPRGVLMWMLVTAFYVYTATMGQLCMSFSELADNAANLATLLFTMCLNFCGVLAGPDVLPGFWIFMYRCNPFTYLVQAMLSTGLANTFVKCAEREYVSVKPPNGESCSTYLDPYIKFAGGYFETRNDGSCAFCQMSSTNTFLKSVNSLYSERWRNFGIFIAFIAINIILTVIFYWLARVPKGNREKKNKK

Turning to `NS(=O)(=O)c1ccc(N2N=C(c3ccc(Br)cc3)CC2c2ccc(F)cc2)cc1` (stereo not drawn), the molecule was called inactive.

In the case of `COc1ccc(O)c(C(=O)c2cnc3c(c2)CN(C)C(=O)N3)c1`, the outcome was inactive. Turning to `Cc1ccc(CN2C(=O)C(CC(C)C)Nc3ncnc(N4CCN(c5ccccc5)CC4)c32)cc1` (stereo not drawn), the molecule was classed as inactive.

For the molecule `COc1cc(OC)c2ccc(=O)oc2c1C(CCN1CCCC1)c1ccc(N(C)C)cc1` (stereo not drawn), the call was inactive. The same measure for `COc1ccc(-c2c[n+](CC(=O)N3c4ccccc4Sc4ccccc43)c3n2CCC3)cc1`: “inactive”. Regarding `Cc1ccc(-c2c[n+](CC(=O)N3c4ccccc4Sc4ccccc43)c3n2CCC3)cc1`, the result was inactive. For `C[C@@]12C(=O)Nc3ccc(Cl)cc3C(=O)N1[C@H]1c3cc(Cl)ccc3OC[C@@H]1[C@@H]2c1ccccc1`, the outcome was inactive.

In the case of `O=C(C1CCCN(c2ncnc3c2nc2n3CCCCC2)C1)N1CCN(c2ccccc2)CC1` (stereo not drawn), the outcome was inactive. To `COc1cc(OC)c2ccc(=O)oc2c1C(CCN1CCCCC1)c1ccc(N(C)C)cc1` (stereo not drawn) belongs “inactive”; to `CC(C)C(=O)N1CCN(c2ccccc2NC(=O)c2ccc3c(c2)OCCO3)CC1`, “inactive”.

For the molecule `CCO[C@@H]1OC(C(=O)Nc2ccccc2)=C[C@H](c2ccc(Br)cc2)[C@H]1CCCO`, the molecule was called inactive. As for `Cc1ccc(C)c(N2CCN(C(=O)C3CCCN(c4ncnc5c4nc4n5CCCCC4)C3)CC2)c1` (stereo not drawn), the result was inactive. To `COc1ccccc1C(=O)OCCc1ccccc1` belongs “inactive”; to `NS(=O)(=O)c1ccc(N2N=C(c3ccccc3)CC2c2ccc(Br)cc2)cc1` (stereo not drawn), “inactive”.

On to `O=C(NCCc1ccc(Cl)cc1)C1CCC(CNc2nc(=S)[nH]c3ccccc23)CC1` (stereo not drawn), for which the result was inactive. The same measure for `O=C(NCCC1=CCCCC1)C1CCC(CNc2nc(=S)[nH]c3ccccc23)CC1` (stereo not drawn): “inactive”. As to `Cc1cc(C(=O)NC2CC(C)(C)Cc3c2cnn3-c2ccc(F)cc2)no1` (stereo not drawn), the molecule was called inactive.

On to `O=C(C1CCCN(c2ncnc3c2nc2n3CCCCC2)C1)N1CCN(c2ccccc2F)CC1` (stereo not drawn), for which the call was inactive. For `COc1ccc(C2CC(c3ccccc3C(F)(F)F)=NN2c2ccc(S(N)(=O)=O)cc2)cc1` (stereo not drawn), the result was inactive. As for `O=C(C1CCCN(c2ncnc3c2nc2n3CCCCC2)C1)N1CCN(c2cccc(Cl)c2)CC1` (stereo not drawn), the molecule was called inactive. Consider `COc1ccc(-c2sc3ccccc3c2-c2ccc(OCCN(C)C)cc2)cc1`, for which the result was inactive. To `OCCN1CCN(CC/C=C2/c3ccccc3Sc3ccc(C(F)(F)F)cc32)CC1` belongs “inactive”. For `O=C(C[n+]1cc(-c2ccc(Cl)cc2)n2c1CCC2)N1c2ccccc2Sc2ccccc21`, the call was inactive. For `O=C(C[n+]1cc(-c2ccccc2)n2c1CCC2)N1c2ccccc2Sc2ccccc21`, the outcome was inactive. To `CCCCN1Cc2cc(C(=O)c3cc(F)ccc3O)cnc2NC1=O` belongs “inactive”. Regarding `O=C(Nc1ccccc1)C1=C[C@@H](c2ccc(C(F)(F)F)cc2)C[C@@H](OCCCCO)O1`, the molecule was classed as inactive. On to `CC(C)C(=O)N1CCC2(CC1)Oc1ccc(F)cc1C(=O)C21CC(c2ccc(Cl)cc2)=NO1` (stereo not drawn), for which the result was inactive. Regarding `O=C1C(Cc2ccccc2)Nc2ncnc(N3CCN(c4ccccc4)CC3)c2N1Cc1ccccc1` (stereo not drawn), the molecule was classed as inactive.

Consider `COc1cccc(N2CCN(C(=O)C3CCCN(c4ncnc5c4nc4n5CCCCC4)C3)CC2)c1` (stereo not drawn), for which the result was inactive. Regarding `COc1ncccc1C(=O)NC1CCCc2c1cnn2-c1cc(C)cc(C)c1` (stereo not drawn), the molecule was called inactive. `Cc1ccc(N2CCN(C(=O)C3CCCN(c4ncnc5c4nc4n5CCCCC4)C3)CC2)c(C)c1` (stereo not drawn): the molecule was classed as inactive.

Consider `O=C(C1CCC(CNc2nc(=S)[nH]c3ccccc23)CC1)N1CCN(c2ccc(F)cc2)CC1` (stereo not drawn), for which the call was inactive. For `CCCCN1Cc2cc(C(=O)c3cc(OC)ccc3O)cnc2NC1=O`, the call was inactive. `CN1Cc2cc(C(=O)c3ccccc3O)cnc2NC1=O`: the call was inactive. Turning to `O=C(Nc1ccccc1)C1=C[C@@H](c2ccc(Br)cc2)C[C@@H](OCCCCO)O1`, the molecule was called inactive. To `COc1ccc(N2CCN(C(=O)C3CCCN(c4ncnc5c4nc4n5CCCCC4)C3)CC2)cc1` (stereo not drawn) belongs “inactive”. Turning to `NC1=NC[C@@H](Cc2ccc(O)cc2)N1CCCCC1CCCCC1`, the molecule was classed as inactive. Consider `O=C(CSc1nnc(Cc2cccs2)n1Cc1ccco1)Nc1cccc(Cl)c1`, for which the result was inactive. Regarding `CCC(=O)N1CCN(c2ccc(Cl)cc2NC(=O)c2ccc3c(c2)OCCO3)CC1`, the molecule was classed as inactive. The same measure for `Cc1cccc2sc(N(CCCN(C)C)C(=O)c3ccc(Cl)s3)nc12`: “inactive”; for `NS(=O)(=O)c1ccc(N2N=C(c3ccccc3)CC2c2ccccc2)cc1` (stereo not drawn): “inactive”.

As to `CCOc1cccc2sc(NC(=O)c3ccc(Br)s3)nc12`, the call was inactive. The same measure for `COc1ccc(C(=O)NC2CC(C)(C)Cc3c2cnn3-c2ccccc2)c(OC)c1` (stereo not drawn): “inactive”.
